Results taken from PubChem BioAssay (NCI).
Compounds without any hit were thinned out: in the full panel of roughly 79,000, 15% have a hit. Active and inactive are the calls of the source. No stated cut-off is given here; in the data, active means growth inhibition above about 70%; inactive means the rest.

What was measured:
[1] = NCI Yeast Anticancer Drug Screen. Data for the rad52 strain (AID 147);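 further: 0% = growth of vehicle-treated control cultures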; details: S. cerevisiae rad52 mutant growth inhibition, hits give high values
Summary of the method: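 Growth of repair-deficient yeast cells was compared between compound-treated and vehicle-treated cultures to give percent inhibition.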

[2] = NCI Yeast Anticancer Drug Screen. Data for the wt1 strain (AID 149);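 further: 0% = growth of vehicle-treated wt1 cultures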; details: S. cerevisiae wt1 strain (SPY 50644) growth inhibition, hits give high values
Summary of the method: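 Measured: growth of wt1 yeast under compound versus vehicle treatment, reported as inhibition.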

[3] = NCI Yeast Anticancer Drug Screen. Data for the rad50EPP+ strain (AID 151);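 further: 0% = growth of vehicle-treated control cultures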; details: S. cerevisiae rad50 mutant strain, hits give high values
Summary of the method: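 Measured: growth inhibition of rad50EPP+ yeast. Reference: vehicle-treated controls. Screen uses strains with defined genetic alterations in DNA damage repair or cell cycle control.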

[4] = NCI Yeast Anticancer Drug Screen. Data for the mgt1 strain (AID 153); details: S. cerevisiae mgt1 mutant growth inhibition, hits give high values
Summary of the method: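 Compounds were applied to mgt1 mutant yeast, and growth was then compared against vehicle-treated control cultures to give percent inhibition.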

[5] = NCI Yeast Anticancer Drug Screen. Data for the rad50 strain (AID 155);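 further: 0% = growth of vehicle-only cultures of the same strain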; details: S. cerevisiae rad50 strain growth inhibition, hits give high values
Summary of the method: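 Growth of the mutant yeast was measured after compound exposure and referenced to vehicle-treated cultures.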

[6] = NCI Yeast Anticancer Drug Screen. Data for the mec2-1 strain (AID 157); details: S. cerevisiae mec2-1 strain, hits give high values
Summary of the method: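 Compounds were applied to mec2-1 yeast cells. Their growth was then compared with that of vehicle-treated cultures to give growth inhibition.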

[7] = NCI Yeast Anticancer Drug Screen. Data for the rad14 strain (AID 159);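 further: 0% = growth of vehicle-treated control cultures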; details: S. cerevisiae rad14 strain growth inhibition, hits give high values
Summary of the method: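 Here, inhibition of yeast growth was measured after compound exposure, using a strain with a genetic defect in DNA damage repair and vehicle-treated cultures as the reference.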

[8] = NCI Yeast Anticancer Drug Screen. Data for the sgs1 mgt1 strain (AID 161);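 further: 0% = growth of cultures given vehicle only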; details: S. cerevisiae sgs1 mgt1 strain, hits give high values
Summary of the method: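 Growth of a repair-deficient yeast mutant was monitored after compound treatment and expressed as inhibition relative to vehicle-treated cultures.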

[9] = NCI Yeast Anticancer Drug Screen. Data for the CLN2oe strain (AID 163);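 further: 0% = growth of vehicle-only control cultures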; details: S. cerevisiae CLN2oe strain, hits give high values
Summary of the method: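 Cells of an engineered yeast line with disturbed cell-cycle regulation are treated with compound. Inhibition of growth is then calculated relative to the vehicle-treated reference.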

[10] = NCI Yeast Anticancer Drug Screen. Data for the cln2 rad14 strain (AID 165);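 further: 0% = growth equal to vehicle treated cultures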; details: S. cerevisiae cln2 rad14 strain, hits give high values
Summary of the method: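 Strain: cln2 rad14 yeast, altered in cell cycle control and DNA damage repair. Read-out: growth inhibition vs vehicle.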

[11] = NCI Yeast Anticancer Drug Screen. Data for the bub3 strain (AID 167); details: S. cerevisiae bub3 mutant strain, hits give high values
Summary of the method: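 Whole-cell yeast assay. The mutant strain was incubated with compounds, and growth inhibition was determined by comparison with vehicle-treated cells.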

[12] = NCI Yeast Anticancer Drug Screen. Data for the wt2 strain (AID 169);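 further: 0% = growth of vehicle-treated yeast cultures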; details: S. cerevisiae wt2 strain growth inhibition, hits give high values
Summary of the method: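 Growth of compound-treated yeast is measured and expressed as inhibition relative to vehicle-only controls.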

[13] = NCI Yeast Anticancer Drug Screen. Data for the mlh1 strain (AID 171);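 further: 0% = growth of vehicle-treated control cultures of the same strain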; details: S. cerevisiae mlh1 strain growth inhibition, hits give high values
Summary of the method: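 Test agents were incubated with yeast bearing a defined DNA damage repair or cell cycle control alteration; values are growth inhibition normalised to vehicle-treated cultures.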

[14] = NCI Yeast Anticancer Drug Screen. Data for the sgs1 strain (AID 173);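 further: 0% = growth of vehicle-only control cultures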; details: S. cerevisiae sgs1 mutant, hits give high values
Summary of the method: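 Strain with an altered DNA repair or cell cycle pathway exposed to compound. Growth then measured. Value = inhibition versus vehicle control.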

[15] = NCI Yeast Anticancer Drug Screen. Data for the rad18 strain (AID 177); details: S. cerevisiae rad18 mutant growth inhibition, hits give high values
Summary of the method: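 DNA-repair-defective yeast; compound treatment; growth inhibition scored against vehicle.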

[16] = at 5.0 µM (retest, dose inferred, filed as 0.5)
[17] = at 50.0 µM (retest, dose inferred, filed as 5.0)

Measured: growth inhibition

COc1ccc(N=CN(C)C)c(C)c1
inactive: [1]; at 1.2 µM -24% | [1]; at 3.7 µM -26% | [1]; at 11.0 µM 0% | [2]; at 1.2 µM -29% | [2]; at 3.7 µM -29% | [2]; at 11.0 µM -32% | [2]; at 33.0 µM 61% | [3]; at 1.2 µM -9% | [3]; at 3.7 µM -62% | [3]; at 11.0 µM -62% | [3]; at 33.0 µM -34% | [4]; at 1.2 µM -40% | [4]; at 3.7 µM -51% | [4]; at 11.0 µM -43% | [5]; at 1.2 µM -1% | [5]; at 3.7 µM 1% | [5]; [16] 50% | [5]; at 11.0 µM -19% | [6]; at 1.2 µM -44% | [6]; at 3.7 µM -70% | [6]; [16] 46% | [6]; at 11.0 µM -43% | [7]; at 1.2 µM -63% | [7]; at 3.7 µM -54% | [7]; at 11.0 µM -43% | [8]; [16] -4% | [9]; at 1.2 µM -28% | [9]; at 3.7 µM -34% | [9]; at 11.0 µM -10% | [10]; [16] 63% | [11]; at 1.2 µM -30% | [11]; at 3.7 µM -9% | [11]; [16] 44% | [11]; at 11.0 µM -28% | [12]; at 1.2 µM -26% | [12]; at 3.7 µM -39% | [12]; at 11.0 µM -27% | [13]; at 1.2 µM -37% | [13]; at 3.7 µM -3% | [13]; at 11.0 µM -16% | [14]; at 1.2 µM -45% | [14]; at 3.7 µM -40% | [14]; at 11.0 µM -59% | [15]; at 1.2 µM -50% | [15]; at 3.7 µM -55% | [15]; at 11.0 µM -8%
active: [1]; at 33.0 µM 83% | [1]; at 100.0 µM 94% | [2]; at 100.0 µM 95% | [3]; at 100.0 µM 71% | [4]; at 33.0 µM 93% | [4]; at 100.0 µM 95% | [5]; at 33.0 µM 86% | [5]; [17] 78% | [5]; at 50.0 µM 91.5% | [5]; at 100.0 µM 95% | [6]; at 33.0 µM 85% | [6]; [17] 76% | [6]; at 50.0 µM 94% | [6]; at 100.0 µM 96% | [7]; at 33.0 µM 92% | [7]; at 100.0 µM 95% | [8]; [17] 97% | [8]; at 50.0 µM 93.5% | [9]; at 33.0 µM 84% | [9]; at 100.0 µM 93% | [10]; [17] 96% | [10]; at 50.0 µM 92% | [11]; at 33.0 µM 88% | [11]; [17] 95% | [11]; at 50.0 µM 91.9% | [11]; at 100.0 µM 94% | [12]; at 33.0 µM 87% | [12]; at 100.0 µM 96% | [13]; at 33.0 µM 93% | [13]; at 100.0 µM 96% | [14]; at 33.0 µM 89% | [14]; at 100.0 µM 95% | [15]; at 33.0 µM 89% | [15]; at 100.0 µM 93%

Cc1c2cccc(Sc3ccccc3)c2c2c3c(cccc13)[S+](c1ccccc1)C2 (stereo not given)
inactive: [1]; at 1.2 µM 13% | [1]; at 3.7 µM 41% | [2]; at 1.2 µM 8% | [2]; at 3.7 µM 19% | [3]; at 1.2 µM 4% | [3]; at 3.7 µM 12% | [3]; at 11.0 µM 39% | [4]; at 1.2 µM 5% | [4]; at 3.7 µM 4% | [5]; at 1.2 µM 25% | [5]; at 3.7 µM 69% | [5]; [16] 58% | [6]; at 1.2 µM 7% | [6]; at 3.7 µM 30% | [6]; [16] 28% | [7]; at 1.2 µM -1% | [7]; at 3.7 µM 17% | [8]; [16] 18% | [9]; at 1.2 µM -3% | [9]; at 3.7 µM -1% | [10]; [16] 7% | [11]; at 1.2 µM -5% | [11]; at 3.7 µM 27% | [11]; [16] 16% | [12]; at 1.2 µM 6% | [12]; at 3.7 µM 25% | [13]; at 1.2 µM 0% | [13]; at 3.7 µM 22% | [14]; at 1.2 µM 10% | [14]; at 3.7 µM 40% | [15]; at 1.2 µM 28% | [15]; at 3.7 µM 65%
active: [1]; at 11.0 µM 96% | [1]; at 33.0 µM 95% | [1]; at 100.0 µM 88% | [2]; at 11.0 µM 96% | [2]; at 33.0 µM 96% | [2]; at 100.0 µM 88% | [3]; at 33.0 µM 88% | [3]; at 100.0 µM 88% | [4]; at 11.0 µM 97% | [4]; at 33.0 µM 95% | [4]; at 100.0 µM 90% | [5]; at 11.0 µM 97% | [5]; at 33.0 µM 94% | [5]; [17] 97% | [5]; at 50.0 µM 90.9% | [5]; at 100.0 µM 82% | [6]; at 11.0 µM 98% | [6]; at 33.0 µM 95% | [6]; [17] 97% | [6]; at 50.0 µM 93.5% | [6]; at 100.0 µM 91% | [7]; at 11.0 µM 98% | [7]; at 33.0 µM 96% | [7]; at 100.0 µM 90% | [8]; [17] 98% | [8]; at 50.0 µM 94.2% | [9]; at 11.0 µM 96% | [9]; at 33.0 µM 92% | [9]; at 100.0 µM 84% | [10]; [17] 96% | [10]; at 50.0 µM 93.4% | [11]; at 11.0 µM 97% | [11]; at 33.0 µM 94% | [11]; [17] 97% | [11]; at 50.0 µM 95.2% | [11]; at 100.0 µM 87% | [12]; at 11.0 µM 97% | [12]; at 33.0 µM 95% | [12]; at 100.0 µM 86% | [13]; at 11.0 µM 98% | [13]; at 33.0 µM 96% | [13]; at 100.0 µM 93% | [14]; at 11.0 µM 97% | [14]; at 33.0 µM 95% | [14]; at 100.0 µM 87% | [15]; at 11.0 µM 97% | [15]; at 33.0 µM 95% | [15]; at 100.0 µM 83%
